Our source for the outcome values is PubChem BioAssay AID720697 (Broad Institute, 2013).

Results with a measured potency or affinity are listed apart. Inconclusive results are not listed. The source made the active and inactive calls.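 How the source made its calls: active means signal loss with fitted half-maximal concentration at or below twice the top valid tested dose in every test run; inconclusive means runs disagree, flat 30 to 70% signal loss, or poor fit; inactive means all runs flat, opposite direction, or potency beyond limit.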

This assay can be described thus: HEK293T cytotoxicity, dose response, cytotoxicity control for miR-122 modulator project, cell-based, inhibitor set, cherry-pick, set 2 (AID 720697).

In the case of `CNC(=O)C[C@@H]1CC[C@@H]2[C@@H](COc3ccc(NC(=O)c4cccc(OC)c4)cc3C(=O)N2C)O1`, the molecule was classed as inactive.
For `CN1C(=O)c2cc(NC(=O)c3ccc(C(F)(F)F)cc3)ccc2OC[C@@H]2O[C@H](CC(=O)NC3Cc4ccccc4C3)CC[C@H]21`, the molecule was classed as inactive.
As for `COc1ccc2c(c1)C(C)=CC(C)(C)N2C(=O)CNCc1ccc2c(c1)OCO2`, the entry is “inactive”.
Then `CC(C)C(=O)Nc1ccc2c(c1)C(=O)N(C)[C@@H]1CC[C@@H](CC(=O)NCC3CC3)O[C@H]1CO2`, with “inactive”; and `C=CCc1ccccc1OCC(O)CN1CCN(CCN2C(=O)c3cccc4cccc(c34)C2=O)CC1` (stereo not drawn), with “inactive”.
Then `CN1C(=O)c2cc(NS(=O)(=O)c3ccc(Cl)cc3)ccc2OC[C@@H]2O[C@H](CC(=O)N3CCc4ccccc4C3)CC[C@H]21`, with “inactive”; and `N#CCc1c(C#N)c(N)nc(N2CCN(S(=O)(=O)c3ccccc3)CC2)c1C#N`, with “inactive”; and `CN1C(=O)c2cc(NC(=O)c3ccc(C(F)(F)F)cc3)ccc2OC[C@H]2O[C@H](CC(=O)O)CC[C@@H]21`, with “inactive”.
For the molecule `Cc1cc(C(=O)Nc2cccc(O)c2)co1`, the call was inactive.
As for `CCCNC(=O)N1[C@H](CNC(C)=O)[C@H](c2ccc(C3=CCCC3)cc2)[C@@H]1CO`, the entry is “inactive”; as for `C[C@@H]1CN([C@H](C)CO)S(=O)(=O)c2ccc(C#Cc3ccccc3F)cc2O[C@@H]1CN(C)C(=O)Cc1ccncc1`, “inactive”; as for `CCCC(=O)Nc1ccc2c(c1)C(=O)N(C)[C@H]1CC[C@@H](CC(=O)NCCN3CCCCC3)O[C@H]1CO2`, “inactive”.
With `CNC(=O)C[C@H]1CC[C@@H]2[C@@H](COc3ccc(NC(=O)c4cccc(OC)c4)cc3C(=O)N2C)O1`, the call was inactive.
